Test results published in PubChem BioAssay (NCI).
Compounds without any hit were thinned out: in the full panel of roughly 83,000, 20% have a hit.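 Step 1: grow cells in 96-well plates. Step 2: add test compound at a single concentration. Step 3: incubate 48 h. Step 4: record percent growth.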 Activity calls are given as the source filed them. How the source made its calls: active means growth percent below 10; inactive means the rest.

Experiments:
Assay in all cases: NCI-60 one-dose screen, 48 h (100 = growth as untreated, 0 = no growth, -100 = all killed)
Conditions in all cases: 10 µM unless noted
[1] = tested on: SK-MEL-2 melanoma
[2] = tested on: EKVX NSCLC
[3] = tested on: SN12C renal
[4] = tested on: UO-31 renal
[5] = tested on: TK-10 renal
[6] = tested on: ACHN renal
[7] = tested on: A498 renal
[8] = tested on: CCRF-CEM leukemia
[9] = tested on: MOLT-4 leukemia
[10] = tested on: SR leukemia

Measured: growth

Nc1c(C(=O)Nc2ccccn2)sc2nc3c(cc12)CCCCCC3
inactive: [1] 11.5% | [2] 31.8% | [3] 39.2% | [4] 35.5% | [5] 35.7% | [6] 36.1% | [7] 15% | [9] 16.3%
active: [8] 5.58% | [10] 7.99%

O=C1[C@@H](OS(=O)(=O)CC(F)(F)F)[C@H](c2ccc(F)cn2)N1c1cc2c3ccccc3ccc2c2ccccc12
active: [8] 9.13% | [10] 4.47%
inactive: [1] 89.9% | [2] 87.6% | [3] 80.7% | [4] 62.1% | [5] 88.4% | [6] 76.3% | [7] 83.6%

COc1cc(NCC(=O)Nc2cc(Nc3ccc(C)cc3)ncn2)c(Cl)c(OC)c1Cl
inactive: [1] 103% | [2] 82.1% | [3] 88.1% | [4] 62.1% | [5] 121% | [6] 92.6% | [7] 84.9% | [8] 81.8% | [10] 78.9%

COCCOCCOCc1n(Cc2ccc3ccccc3c2)c2ccccc2[n+]1Cc1ccc2ccccc2c1
active: [1] -18.8% | [5] 3.33% | [10] -39.5%
inactive: [2] 47.4% | [3] 11.7% | [4] 81.9% | [6] 93.9% | [7] 12% | [8] 12%

COc1ccc(C(=O)c2cc(OC)c(OC)c(OC)c2)cc1OC(=O)CCl
inactive: [1] 26.1% | [2] 70.2% | [3] 32% | [4] 44.8% | [5] 63.6% | [6] 40.2% | [7] 59.3% | [8] 14.9% | [10] 13.4%

CCC1S/C(=N\N=C(/C)c2ccc[nH]2)N(c2ccccc2)C1=O (stereo not drawn)
active: [8] -86.5% | [9] -50%
inactive: [1] 124% | [2] 116% | [3] 116% | [4] 43% | [5] 83.5% | [6] 102% | [7] 112% | [10] 32.5%

CCc1n(Cc2ccc3ccccc3c2)c2ccccc2[n+]1Cc1ccc2ccccc2c1
inactive: [1] 71.6% | [2] 76.7% | [3] 65.2% | [4] 87.2% | [5] 75.5% | [6] 96.5% | [7] 87.6% | [8] 63.5% | [10] 28.4%

Cc1c(O)c(=O)ccn1-c1nc2ccccc2s1
inactive: [1] 90.5% | [2] 45.3% | [3] 98.9% | [4] 47.6% | [5] 91.2% | [6] 60.6% | [7] 95.8% | [8] 82.7% | [9] 103% | [10] 91.3%

COc1cc(/C=C/C(=O)c2ccc(NC(=O)CSc3nnc(-c4cc(OC)c(OC)c(OC)c4)n3-c3ccccc3)cc2)cc(OC)c1OC
inactive: [1] 32.1% | [2] 31.3% | [3] 41% | [5] 45.1% | [6] 17.9%
active: [4] -50.3% | [7] -12.1% | [8] 6.02% | [10] 2.13%

O=C(O)c1ccc(-n2cc(/C=N/Nc3ccc(Cl)cc3Cl)c(-c3ccccc3)n2)cc1
inactive: [1] 91.6% | [2] 77% | [3] 102% | [4] 67.5% | [5] 109% | [6] 83% | [7] 108% | [8] 93.8% | [10] 86.2%

O=C(O)CCNC1CCCCC1
active: [1] -21.2%
inactive: [2] 115% | [3] 88.3% | [4] 83.4% | [5] 118% | [6] 103% | [7] 94.6% | [8] 102% | [10] 105%

CO[C@@]12C=C[C@@]34CCC(=O)N3c3ccccc3[C@@H](O1)C4C2
inactive: [1] 101% | [2] 98.8% | [3] 95.5% | [4] 81.4% | [5] 95.1% | [6] 98.6% | [7] 109% | [8] 90.1% | [10] 96.9%

COc1ccc(-c2cc(-c3nnc(SCC(=O)Nc4ccc(/C(C)=N\O)cc4)n3-c3ccccc3)c3cc(OC)ccc3n2)cc1
inactive: [1] 86.9% | [2] 82.7% | [3] 86.8% | [4] 54.7% | [5] 87.8% | [6] 72.6% | [7] 78.1% | [8] 37.2% | [10] 49.1%

OCCNc1nc(NCCO)nc(Nc2ccc(C3=NN(c4cc(Cl)cc(Cl)c4)C(c4ccc(Cl)cc4)C3)cc2)n1 (stereo not drawn)
active: [5] -2.42% | [10] -29.5%
inactive: [1] 73.7% | [2] 20.6% | [3] 25.1% | [4] 18.1% | [6] 50.8% | [7] 71.2% | [8] 13.3%

CS(=O)(=O)O[C@@H]1C(=O)N(c2cc3c4ccccc4ccc3c3ccccc23)[C@H]1c1ccc(F)cn1
inactive: [1] 14.4% | [2] 47.1% | [3] 40.6% | [4] 46.9% | [5] 81.7% | [6] 52% | [7] 14.6% | [8] 10.4% | [9] 24.3% | [10] 11.4%

O=C(O)c1cc(N=Nc2ccc(-c3ccc(N=Nc4c(S(=O)(=O)O)cc5ccc(Nc6ccccc6)cc5c4O)cc3)cc2)ccc1O
inactive: [1] 93.8% | [2] 101% | [3] 98.7% | [4] 81.3% | [5] 106% | [6] 102% | [7] 99.4% | [8] 101% | [10] 105%

COc1ccc(-n2cc(-c3ccc(Cl)c(Cl)c3)[nH]c2=O)cc1OC
inactive: [1] 97.7% | [2] 93.6% | [3] 102% | [4] 95% | [5] 96.6% | [6] 105% | [7] 79.3% | [10] 40.1%
active: [8] 3.68%

N#C/C(=C/c1ccc(O)c([N+](=O)[O-])c1)c1nc(-c2ccc([N+](=O)[O-])cc2)cs1
inactive: [1] 16.9% | [2] 26.5% | [3] 36.3% | [4] 37.6% | [5] 52.7% | [6] 36.1% | [7] 21.3% | [8] 25.5% | [9] 25.1% | [10] 47.7%

O=Cc1[nH]c(Sc2ccccc2)c2ccccc12
inactive: [1] 81.6% | [2] 76.1% | [3] 77.7% | [4] 48.6% | [5] 80.3% | [6] 96.6% | [7] 95.3% | [8] 12.1% | [10] 59.3%

C#C[C@@]1(O)[C@@H](CO)O[C@@H](n2cc(Cl)c3c(N)ncnc32)[C@@H]1O
active: [1] -20.6% | [2] -32.4% | [3] 1.7% | [4] -60.1% | [5] -3.3% | [6] -12.5% | [7] -68.8% | [8] 5.93% | [9] 1.07% | [10] 0.983%

COc1ccc(C2CC(c3ccc(OC)cc3O)=NN2c2ccc(S(N)(=O)=O)cc2)cc1 (stereo not drawn)
inactive: [1] 58.7% | [2] 20.9% | [3] 54.2% | [4] 27.6% | [5] 43.9% | [6] 29.1% | [7] 71.2% | [8] 13.5%
active: [9] 4.82% | [10] 8.1%

COc1ccc(/C(=N\O)c2cc(C)c(OC)c(C)c2)cc1O
active: [7] 6.79% | [8] 7.8%
inactive: [1] 37.6% | [2] 51.7% | [3] 39.4% | [4] 51.6% | [5] 72% | [6] 31.7% | [9] 13.8% | [10] 10.3%

COc1cc2c(cc1OC)C(Sc1ccc(Cl)cc1)c1c(nc(N)c(C#N)c1N)O2 (stereo not drawn)
active: [1] -21.1% | [2] 1.68% | [3] 1.66% | [4] -36.3% | [5] -12.6% | [6] -66.9% | [8] -7.67% | [10] -13.3%
inactive: [7] 66.4%

C=C1C(=O)O[C@H]2[C@H]1CC/C(COC(=O)c1cn(C)c3ccccc13)=C\CC[C@@]1(C)O[C@@H]21
active: [1] -60% | [2] -29.1% | [3] -40.3% | [4] -93.5% | [5] -75.2% | [6] -82.7% | [8] 1.59% | [9] -0.986% | [10] -9.81%
inactive: [7] 65.4%

COc1ccc(N(C)c2nc(Cl)nc3ccn(C)c23)cc1
active: [7] -9.23% | [8] 8.02% | [9] 9.94%
inactive: [1] 19.3% | [2] 43.1% | [3] 23% | [4] 45% | [5] 67.7% | [6] 21.9% | [10] 11.3%

Cc1cc(C)c2nc(Nc3nc(C)c(C)c(=O)[nH]3)nc(C)c2c1
inactive: [2] 12.4% | [3] 20% | [4] 11.1% | [5] 17% | [6] 23.5%
active: [1] -25.6% | [7] -9.66% | [8] 7.98% | [10] -9.54%

O=C1Nc2ccc(Br)cc2/C1=N\N=C/c1cn(Cc2ccccc2)c2ccccc12
inactive: [1] 91.3% | [2] 56.2% | [3] 84.5% | [4] 75.7% | [5] 82.4% | [6] 98.9% | [7] 15.3% | [8] 81.1% | [9] 67% | [10] 80.1%

c1ccc2c3c([nH]c2c1)C(c1ccc(C2NCCc4c2[nH]c2ccccc42)cc1)NCC3 (stereo not drawn)
inactive: [2] 20.6% | [3] 41.6% | [5] 63.4% | [7] 116%
active: [1] -13% | [4] -0.102% | [6] -73.1% | [8] -16.7% | [10] -51.5%
